Shown are actives, neighbours in structure and some others; about 2.3% of the full set was active somewhere.
GLD-1 RNA inh = GLD-1-TGE RNA interaction inhibition (C. elegans). purified GLD-1 + fluorescein TGE RNA, fluorescence polarization. inhibition, % at 5.96 µM. AID 2280. Q17339. 320,000 compounds, 0.44% hits;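 active = percent inhibition above a per-plate cutoff, the plate mean of test compounds plus 3 SD, cut at about 30% in these data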;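 note: 0% = DMSO wells with GLD-1 and probe and 100% = wells lacking GLD-1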
Mcl1 Bid PPI = disrupts binding of human Mcl-1 to Bid peptide | Q07820 | TR-FRET Mcl-1/Bid-Dy647 peptide binding, 1536-well | inhibition, % at 21.7 µM | 220,000 compounds, 0.97% hits;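 active = compounds that cut the binding signal by more than half at the single screening dose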;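 note: His-tagged Mcl-1 with europium anti-His antibody binding Bid BH3 peptide; 0% = Mcl-1 plus peptide wells and 100% = peptide-only wells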
Target sequence (Q07820 whole entry, looked up): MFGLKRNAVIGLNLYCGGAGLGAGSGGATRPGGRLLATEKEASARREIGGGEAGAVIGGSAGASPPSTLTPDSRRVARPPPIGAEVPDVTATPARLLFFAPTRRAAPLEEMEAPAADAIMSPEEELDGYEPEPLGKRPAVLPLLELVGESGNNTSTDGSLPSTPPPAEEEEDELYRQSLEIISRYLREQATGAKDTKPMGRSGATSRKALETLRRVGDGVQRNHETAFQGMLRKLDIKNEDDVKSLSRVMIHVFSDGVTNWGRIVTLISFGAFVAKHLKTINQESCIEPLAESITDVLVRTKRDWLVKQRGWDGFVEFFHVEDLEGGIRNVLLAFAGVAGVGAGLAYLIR
Bim-Mcl-1 = disrupts Bim peptide binding to human Mcl-1; Bead-based flow cytometry, Bim peptide-Mcl-1 binding; inhibition, % at 10 µM; 190,000 compounds, 0.1% hits; AID 1009; in the data active = inhibition above about 40%;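 note: 0% = no compound tracer wells and 100% = peptide blocker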
Mcl1 Noxa PPI = Mcl-1/Noxa interaction inhibition. AID 1022. TR-FRET Mcl-1/Noxa peptide binding, 2 h. inhibition, % at 21.7 µM. 220,000 compounds, 1.5% hits;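 active = compounds that cut the protein-peptide binding signal by more than 50% relative to plate controls in a single-dose test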;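 note: His-tagged Mcl-1 with rhodamine Noxa BH3 peptide and terbium anti-His antibody; 0% = Mcl-1 plus Noxa peptide wells and 100% = peptide-only wells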
MCL1-BIM inh = disrupts human MCL1 binding to BIM-BH3 peptide. inhibition, % at 10.9 µM. GST-MCL1 / FITC-Bim-BH3 fluorescence polarization. 320,000 compounds, 0.68% hits;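 active = inhibition above the mean inhibition of all tested compounds plus 3 SD, set per campaign, cut at about 40% in these data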;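 note: 0% = DMSO wells and 100% = unlabeled Bim-BH3 peptide control; higher means more loss of mP so more displacement of Bim peptide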
BCLXL inh = inhibitors of human Bcl-xL | Q07817 | 320,000 compounds, 0.7% hits | GST-Bcl-xL / FITC-Bim BH3 peptide fluorescence polarization | inhibition, % at 10.9 µM;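 active = inhibition above the mean of all tested compounds plus 3 SD, cutoff set per campaign, cut at about 30% in these data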;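 note: 0% = DMSO wells and 100% = unlabeled Bim-BH3 peptide competitor; inhibitors lower millipolarization by displacing the labeled peptide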
Target sequence (Q07817 whole entry, looked up): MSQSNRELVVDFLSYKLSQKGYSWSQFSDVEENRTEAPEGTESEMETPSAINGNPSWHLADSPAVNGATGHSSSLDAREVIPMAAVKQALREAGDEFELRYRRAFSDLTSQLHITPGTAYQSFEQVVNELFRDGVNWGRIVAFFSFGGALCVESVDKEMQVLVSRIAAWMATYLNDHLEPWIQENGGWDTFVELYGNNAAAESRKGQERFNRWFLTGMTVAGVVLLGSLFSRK
Active calls of the source: *; · = no result given.

SMILES	GLD-1 RNA inh	Mcl1 Bid PPI	Bim-Mcl-1	Mcl1 Noxa PPI	MCL1-BIM inh	BCLXL inh
NC(N)=NS(=O)(=O)c1ccc(NC(=S)NC(=O)c2sc3ccccc3c2Cl)cc1	1.1	81.9*	-1.0	-147.7	5.5	3.6
COc1cc2c(cc1O)CCN(C(=O)CSc1nncn1C)[C@@H]2C	1.3	·	·	·	5.9	5.2
O=C(Nc1ccc(CN2CCOCC2)cc1)c1ccc(-c2cccc(Cl)c2)o1	0.8	-30.4	-3.0	-7.8	4.2	5.7
Cc1cccc(C(=O)NC(=S)NNC(=O)c2ccc(Cl)cc2)c1	2.6	-90.9	1.0	88.0*	-2.5	3.2
COC(=O)c1ccc(-n2c(C)ccc2-c2ccccc2)cc1	-3.0	-27.8	0.0	0.0	-11.1	-3.7
O=C(NC1CCCCC1)c1cccc2c1C(=O)c1ccc(N3CCC(Cc4ccccc4)CC3)cc1S2(=O)=O	62.1*	·	·	·	·	·
O=C(NN1C(=O)C2C(C1=O)C1C=CC2C12CC2)c1ccc(Cl)cc1 (configuration not stated)	4.0	99.6*	·	32.4	-1.8	2.5
O=C(c1cnn(C(=O)c2cccc(S(=O)(=O)N3CCOCC3)c2)c1)c1ccccc1O	-6.8	-12.9	2.0	23.1	1.6	1.0
CN(CCc1ccccn1)C(=O)CCC1CCCN(C(=O)NC2CCCCC2)C1 (configuration not stated)	-2.5	-32.1	57.0*	-0.6	-6.0	1.3
COC(=O)c1ccc(CNC(=O)c2c3c(nc4ccccc24)CCN(Cc2ccccc2)C3)cc1	11.9	94.0*	-4.0	26.2	-9.4	9.8
COc1cc(C)c(Cl)cc1S(=O)(=O)N(C)C	4.5	4.8	4.0	0.3	8.1	5.6
CN(C)C(=O)c1cn(N(C)c2ncc(C(F)(F)F)cc2Cl)c(=O)c2ccccc12	-11.6	61.1*	-3.0	30.9	3.8	4.4
CC(=O)NCCC1CCN(C(=O)C2CCC(=O)N(C3CCCC3)C2)CC1 (configuration not stated)	-1.0	·	·	·	9.1	5.2
O=C(CSc1nnnn1-c1ccc(F)cc1)c1ccc(O)c(O)c1	4.1	-14.9	-1.0	56.9*	3.2	0.0
CCN(CC)S(=O)(=O)c1cccc(C(=O)N/N=C2\CC(=O)CC(C)(C)C2)c1	52.8*	-19.6	-2.0	-8.9	19.3	14.9
Cc1ccc(CNC(=O)c2cc3c(=O)n4ccccc4nc3n(Cc3ccco3)c2=N)cc1	12.9	·	·	·	-3.2	3.5
Cn1c(N)nc2nc(CCc3ccccc3)c(=O)[nH]c2c1=O	30.0	·	·	·	40.9*	40.1*
CCOc1cccc(-c2c(C(=O)N/N=C/c3ccsc3)nnn2-c2nonc2N)c1	5.3	·	·	·	4.7	1.7
CC(C)CC(=O)N1CCN(CC2CC=CCC2)CC1 (configuration not stated)	6.5	56.8*	0.0	38.4	2.5	6.0
COc1ccccc1CCc1nnc(CCC(=O)NCC2CCCO2)o1 (configuration not stated)	3.2	·	·	·	7.6	7.0
CCOc1ccc(Nc2cc(C)c3ccccc3n2)cc1	-1.1	·	·	·	-4.6	0.8
CCN(C(=O)CN1CCCC(C)C1)c1c(N)n(Cc2ccccc2)c(=O)[nH]c1=O (configuration not stated)	0.2	·	·	·	·	·
Cc1ccc(C(=O)Nc2nc(-c3ccc([N+](=O)[O-])cc3)cs2)o1	0.0	56.3*	-1.0	65.2*	10.1	0.0
O=C1NC(=O)c2cc(Br)cc3cccc1c23	-2.8	-20.8	0.0	22.2	8.3	7.2
COCCn1c(=S)[nH]c2sc3c(c2c1=O)CCC(C)C3 (configuration not stated)	4.9	·	·	·	3.8	2.9
SMILES	GLD-1 RNA inh	Mcl1 Bid PPI	Bim-Mcl-1	Mcl1 Noxa PPI	MCL1-BIM inh	BCLXL inh
CNC(=O)CN(C1CCCCC1)S(=O)(=O)c1ccc(OC)c(Cl)c1	-1.5	97.9*	0.0	-8.7	-16.9	-10.5
c1ccc(CSc2nnc(-c3ccco3)n2Cc2ccco2)cc1	-3.7	-4.5	0.0	5.3	3.3	2.1
Cc1ccc(-c2ccccc2NC(=O)CCl)o1	2.1	-50.6	-2.0	16.2	1.8	7.9
CCCCCCCNC(=O)C1(CC2CC(c3ccc(Cl)cc3)=NO2)CCNCC1 (configuration not stated)	0.8	·	·	·	1.6	0.3
NCCCC[C@H](NC(=O)C1CCNCC1)c1nnc(CN)o1	-3.1	90.2*	0.0	35.0	5.9	11.7
COc1cccc(=O)c2c(C)n(-c3cc(C)cc(C)c3)c(C)c12	-2.7	-33.8	-4.0	0.0	-0.4	7.9
O=[N+]([O-])c1cccc(S(=O)(=O)Nc2ccc(S(=O)(=O)N3CCCC3)cc2)c1	3.4	·	·	·	-5.2	-3.0
CCCS(=O)(=O)N1CCCC(C(=O)N2CCCCC2)C1 (configuration not stated)	-5.5	·	·	·	2.7	6.3
CN(CC(=O)Nc1ccc(Cl)c(Cl)c1)C(=O)C1CCC1	5.6	·	·	·	·	·
COc1ccc(CCNC(=O)CCn2c(=O)c3cccn3c3cccnc32)cc1OC	-0.5	·	·	·	-0.6	-0.3
COC(=O)c1cccc(NC(=O)COC(=O)CSc2nc(C)cc(C)n2)c1	4.5	-22.9	0.0	2.2	6.8	135.2*
CCOc1cc(/C=C2/SC(=S)NC2=O)ccc1OC(=O)c1ccco1	-1.4	-3.8	-6.0	57.1*	6.9	7.8
CN1CCN(c2ccc([N+](=O)[O-])cc2/C=N/NC(=O)c2ccc(F)cc2)CC1	·	0.3	-1.0	74.6*	·	·
O=C1/C(=C/c2ccc([N+](=O)[O-])cc2)C=C(c2ccccc2)N1c1ccccc1	-15.8	-5.8	-1.0	2.8	-13.2	5.7
CCc1ccc(NC(=S)NC2CC3CCC(C2)N3Cc2ccco2)cc1 (configuration not stated)	11.9	96.4*	-5.0	4.5	-0.6	-1.7
COc1ccc(C(=O)N(C)Cc2ccc(C)o2)cc1OC1CCN(C(C)=O)CC1	3.0	·	·	·	2.3	4.4
COc1ccc(S(=O)(=O)Nc2cccc3c2O[C@H](CN(C)S(=O)(=O)c2ccccc2)[C@@H](C)CN([C@H](C)CO)C3=O)cc1	0.5	·	·	·	·	·
CC1(C)C(c2cccs2)=[N+]([O-])C2(CCCCC/C2=N\O)N1O (configuration not stated)	2.0	56.8*	-1.0	-7.7	-14.1	-6.5
O=c1[nH]c(=S)[nH]c2c1C(c1ccc(Br)cc1)c1c([nH]c(=S)[nH]c1=O)O2	1.7	·	·	·	72.1*	38.7*
COc1ccc(/C=N/Nc2nc3ccccc3s2)cc1O	·	6.0	0.0	8.5	·	·
Oc1ccc(N=Nc2cccc(C(F)(F)F)c2)cc1C=Nc1ccc(N2CCOCC2)cc1	3.7	10.9	3.0	68.8*	9.2	6.5
Cc1[nH]nc(-c2ccc(OCc3cnn(-c4ccccc4)c3)cc2O)c1Oc1ccccc1F	0.0	59.1*	-1.0	-10.8	-0.7	4.8
Cc1nc2cc(-c3ccsc3-n3c(C)ccc3C)[nH]n2c(=O)c1Cl	-20.7	-36.7	1.0	61.0*	15.6	8.8
O=C(CN1C(=O)c2ccccc2C1=O)Nc1cc(C(=O)O)cc(C(=O)O)c1	63.8*	·	·	·	7.2	6.5
COCCCNC(=O)c1ccc(S(=O)(=O)c2ccc(Cl)cc2)c(NC(C)=O)c1	4.3	·	·	·	7.2	4.6

Compound activity (PubChem)
